{"source": "paper PMC7862700", "about": "“An all-to-all approach to the identification of sequence-specific readers for epigenetic DNA modifications on cytosine”", "assay_in_all_cases": "DAPPL (digital affinity profiling via proximity ligation, sequencing); 10 mM Tris-HCl pH 7.5, 50 mM NaCl, 1 mM DTT, 4% glycerol, room temperature, 30 min; GST-TFs on glutathione beads, 16-mer random dsDNA library, 0.1% formaldehyde crosslink after washing; high values mean tight binding", "key": {"FEV": {"biological_target": "T1, FEV (Homo sapiens, UniProt Q99581 1-238)", "T1 sequence": "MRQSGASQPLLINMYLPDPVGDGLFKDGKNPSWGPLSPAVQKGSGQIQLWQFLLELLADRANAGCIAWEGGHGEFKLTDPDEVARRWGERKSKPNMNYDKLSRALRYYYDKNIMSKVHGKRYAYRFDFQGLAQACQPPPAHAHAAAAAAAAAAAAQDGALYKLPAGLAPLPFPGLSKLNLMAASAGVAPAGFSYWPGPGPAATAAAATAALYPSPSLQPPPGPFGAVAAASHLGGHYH", "conditions": "protein: recombinant; tags: N-terminal GST; dsDNA, one strand shown", "method_in_brief": "(§1)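 After expression in yeast as GST fusions, human transcription factors were bound to glutathione beads, DNA-barcoded and mixed with a tag-only sample. The pools were incubated with 200 nmole of a 16-mer random double-stranded DNA library in Tris/NaCl/DTT/glycerol buffer (30 min, room temperature), washed and crosslinked with 0.1% formaldehyde. Proximity ligation with BsaI/T4 ligase ran for 1 h at 37 °C, before PCR amplification and sequencing on an Illumina NextSeq500. Binding signal is a hexamer's read frequency for a factor divided by its frequency for the tag-only sample.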"}, "ETV5": {"biological_target": "ETV5 (Homo sapiens, UniProt P41161 1-510)", "sequence (P41161 whole entry)": "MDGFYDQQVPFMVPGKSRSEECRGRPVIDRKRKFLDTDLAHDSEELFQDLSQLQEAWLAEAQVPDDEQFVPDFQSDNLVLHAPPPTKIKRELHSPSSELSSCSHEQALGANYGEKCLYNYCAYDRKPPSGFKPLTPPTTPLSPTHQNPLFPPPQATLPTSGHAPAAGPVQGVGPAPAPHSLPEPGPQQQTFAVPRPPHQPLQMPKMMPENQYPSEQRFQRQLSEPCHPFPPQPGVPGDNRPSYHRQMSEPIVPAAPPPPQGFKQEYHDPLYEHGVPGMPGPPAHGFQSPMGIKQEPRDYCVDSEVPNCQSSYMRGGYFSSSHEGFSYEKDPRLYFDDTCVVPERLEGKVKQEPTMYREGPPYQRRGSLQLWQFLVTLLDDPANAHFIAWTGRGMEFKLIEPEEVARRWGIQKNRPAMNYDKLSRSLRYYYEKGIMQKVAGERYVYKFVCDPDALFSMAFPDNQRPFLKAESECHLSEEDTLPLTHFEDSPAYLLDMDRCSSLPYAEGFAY", "conditions": "protein: recombinant; tags: N-terminal GST; dsDNA, one strand shown", "method_in_brief": "as §1"}, "HSF1": {"biological_target": "HSF1 (Homo sapiens, UniProt Q00613 1-529)", "sequence (Q00613 whole entry)": "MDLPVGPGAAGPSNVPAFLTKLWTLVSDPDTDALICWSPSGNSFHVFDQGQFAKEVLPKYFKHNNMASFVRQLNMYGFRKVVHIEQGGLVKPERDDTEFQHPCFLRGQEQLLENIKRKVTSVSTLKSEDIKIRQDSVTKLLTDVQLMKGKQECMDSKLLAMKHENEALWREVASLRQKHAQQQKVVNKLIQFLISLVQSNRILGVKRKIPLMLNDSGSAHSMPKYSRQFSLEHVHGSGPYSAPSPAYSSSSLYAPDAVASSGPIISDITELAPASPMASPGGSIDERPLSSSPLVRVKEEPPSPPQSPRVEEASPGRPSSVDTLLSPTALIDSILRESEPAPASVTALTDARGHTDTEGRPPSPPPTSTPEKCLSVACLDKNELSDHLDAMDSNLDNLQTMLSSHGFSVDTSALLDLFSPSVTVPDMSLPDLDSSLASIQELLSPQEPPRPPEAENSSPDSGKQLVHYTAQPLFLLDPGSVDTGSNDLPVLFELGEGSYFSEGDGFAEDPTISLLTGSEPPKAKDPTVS", "conditions": "protein: recombinant; tags: N-terminal GST; chain copies: 3; dsDNA, one strand shown", "method_in_brief": "as §1"}, "SPIC": {"biological_target": "T2, SPIC (Homo sapiens, UniProt Q8N5J4 1-248)", "T2 sequence": "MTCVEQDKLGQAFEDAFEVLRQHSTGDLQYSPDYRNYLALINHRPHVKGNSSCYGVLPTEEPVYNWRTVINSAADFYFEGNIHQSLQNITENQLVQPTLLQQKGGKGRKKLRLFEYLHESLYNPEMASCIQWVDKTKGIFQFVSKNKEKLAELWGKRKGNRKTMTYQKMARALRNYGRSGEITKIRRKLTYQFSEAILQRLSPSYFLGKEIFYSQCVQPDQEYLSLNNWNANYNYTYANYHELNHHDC", "conditions": "protein: recombinant; tags: N-terminal GST; dsDNA, one strand shown", "method_in_brief": "as §1"}, "ELF4": {"biological_target": "ELF4 (Homo sapiens, UniProt Q99607 1-663)", "sequence (Q99607 whole entry)": "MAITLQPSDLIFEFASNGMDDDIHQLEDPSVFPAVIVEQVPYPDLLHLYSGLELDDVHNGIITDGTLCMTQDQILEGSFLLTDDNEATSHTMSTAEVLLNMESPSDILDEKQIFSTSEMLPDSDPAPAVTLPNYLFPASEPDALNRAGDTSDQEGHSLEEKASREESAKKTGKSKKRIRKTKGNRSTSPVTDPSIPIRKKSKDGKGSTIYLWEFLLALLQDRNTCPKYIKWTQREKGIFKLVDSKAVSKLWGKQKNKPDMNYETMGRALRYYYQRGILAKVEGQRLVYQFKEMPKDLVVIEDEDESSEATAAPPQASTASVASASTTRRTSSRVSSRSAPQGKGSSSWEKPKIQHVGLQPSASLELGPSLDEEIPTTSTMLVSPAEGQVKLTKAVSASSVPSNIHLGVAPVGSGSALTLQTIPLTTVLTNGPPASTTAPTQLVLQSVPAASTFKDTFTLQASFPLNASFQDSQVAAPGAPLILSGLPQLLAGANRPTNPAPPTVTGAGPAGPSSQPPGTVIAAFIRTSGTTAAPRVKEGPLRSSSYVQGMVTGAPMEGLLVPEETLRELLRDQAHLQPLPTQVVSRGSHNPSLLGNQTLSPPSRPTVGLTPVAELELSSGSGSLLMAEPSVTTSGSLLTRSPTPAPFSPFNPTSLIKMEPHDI", "conditions": "protein: recombinant; tags: N-terminal GST; dsDNA, one strand shown", "method_in_brief": "as §1"}, "ELK4": {"biological_target": "T3, ELK4 (Homo sapiens, UniProt P28324-2 1-405)", "T3 sequence": "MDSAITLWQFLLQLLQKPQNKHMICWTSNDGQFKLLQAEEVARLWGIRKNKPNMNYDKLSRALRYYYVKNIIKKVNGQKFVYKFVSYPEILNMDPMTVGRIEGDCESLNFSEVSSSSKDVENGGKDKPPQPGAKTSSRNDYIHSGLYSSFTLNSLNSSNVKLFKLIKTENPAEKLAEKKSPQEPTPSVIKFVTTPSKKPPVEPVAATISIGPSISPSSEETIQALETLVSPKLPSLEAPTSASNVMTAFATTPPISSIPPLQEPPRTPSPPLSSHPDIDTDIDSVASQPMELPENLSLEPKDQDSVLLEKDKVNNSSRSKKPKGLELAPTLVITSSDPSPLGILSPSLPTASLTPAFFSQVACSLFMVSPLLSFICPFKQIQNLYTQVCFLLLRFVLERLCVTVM", "conditions": "protein: recombinant; tags: N-terminal GST; dsDNA, one strand shown", "method_in_brief": "as §1"}, "ETV2": {"biological_target": "T4, ETV2 (Homo sapiens, UniProt O00321 1-342)", "T4 sequence": "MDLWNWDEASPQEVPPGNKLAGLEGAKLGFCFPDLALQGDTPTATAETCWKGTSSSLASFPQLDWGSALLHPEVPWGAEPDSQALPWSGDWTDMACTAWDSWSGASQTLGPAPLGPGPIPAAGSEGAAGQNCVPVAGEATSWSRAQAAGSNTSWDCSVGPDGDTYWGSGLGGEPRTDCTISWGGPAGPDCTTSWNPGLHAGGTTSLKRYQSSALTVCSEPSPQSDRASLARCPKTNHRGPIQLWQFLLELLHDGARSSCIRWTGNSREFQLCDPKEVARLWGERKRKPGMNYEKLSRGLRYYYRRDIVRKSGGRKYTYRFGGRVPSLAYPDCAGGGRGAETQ", "conditions": "protein: recombinant; tags: N-terminal GST; dsDNA, one strand shown", "method_in_brief": "as §1"}, "ELF3": {"biological_target": "T5, ELF3 (Homo sapiens, UniProt P78545 1-371)", "T5 sequence": "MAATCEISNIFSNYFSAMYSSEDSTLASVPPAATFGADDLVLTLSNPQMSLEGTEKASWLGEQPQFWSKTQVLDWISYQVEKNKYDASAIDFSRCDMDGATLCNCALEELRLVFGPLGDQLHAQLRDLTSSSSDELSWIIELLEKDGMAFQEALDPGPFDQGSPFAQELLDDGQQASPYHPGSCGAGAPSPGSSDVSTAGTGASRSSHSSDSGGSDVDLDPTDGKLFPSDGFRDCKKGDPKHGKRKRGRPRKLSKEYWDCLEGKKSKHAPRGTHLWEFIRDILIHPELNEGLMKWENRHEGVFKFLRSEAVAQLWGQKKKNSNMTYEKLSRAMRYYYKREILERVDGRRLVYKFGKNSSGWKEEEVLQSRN", "conditions": "protein: recombinant; tags: N-terminal GST; dsDNA, one strand shown", "method_in_brief": "as §1"}, "CRX": {"biological_target": "CRX (Homo sapiens, UniProt O43186 1-299)", "sequence (O43186 whole entry)": "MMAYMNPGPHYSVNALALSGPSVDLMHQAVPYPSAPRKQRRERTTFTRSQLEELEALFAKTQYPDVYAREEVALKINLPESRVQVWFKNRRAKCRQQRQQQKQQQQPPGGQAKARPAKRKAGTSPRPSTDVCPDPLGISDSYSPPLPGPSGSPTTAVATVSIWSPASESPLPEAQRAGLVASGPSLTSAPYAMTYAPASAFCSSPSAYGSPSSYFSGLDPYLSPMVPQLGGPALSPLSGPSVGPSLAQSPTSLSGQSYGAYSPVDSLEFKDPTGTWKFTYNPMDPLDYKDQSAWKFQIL", "conditions": "protein: recombinant; tags: N-terminal GST; dsDNA, one strand shown", "method_in_brief": "as §1"}, "ETV1": {"biological_target": "ETV1 (Homo sapiens, UniProt P50549 1-477)", "sequence (P50549 whole entry)": "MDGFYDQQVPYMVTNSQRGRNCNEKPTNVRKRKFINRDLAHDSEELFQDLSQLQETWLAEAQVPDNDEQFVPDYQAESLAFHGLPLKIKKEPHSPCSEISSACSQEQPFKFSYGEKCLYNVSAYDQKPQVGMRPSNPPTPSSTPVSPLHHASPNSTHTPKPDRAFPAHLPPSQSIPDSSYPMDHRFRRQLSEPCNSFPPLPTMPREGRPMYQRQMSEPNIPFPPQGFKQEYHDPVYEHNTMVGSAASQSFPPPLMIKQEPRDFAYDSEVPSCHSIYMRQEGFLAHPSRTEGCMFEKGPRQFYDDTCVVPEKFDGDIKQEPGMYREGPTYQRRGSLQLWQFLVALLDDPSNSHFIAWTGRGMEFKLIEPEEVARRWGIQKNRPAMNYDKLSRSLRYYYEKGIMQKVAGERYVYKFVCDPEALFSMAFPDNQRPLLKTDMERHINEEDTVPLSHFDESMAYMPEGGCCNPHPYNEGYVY", "conditions": "protein: recombinant; tags: N-terminal GST; dsDNA, one strand shown", "method_in_brief": "as §1"}}}
{"sequence": "CTTCTA", "values": [{"measurement": "binding signal", "setting": "FEV", "value": "1.4 fold enrichment (6-mer frequency, TF over GST control)"}, {"measurement": "binding signal", "setting": "ETV5", "value": "1.46 fold enrichment (6-mer frequency, TF over GST control)"}, {"measurement": "binding signal", "setting": "HSF1", "value": "3.31 fold enrichment (6-mer frequency, TF over GST control)"}, {"measurement": "binding signal", "setting": "SPIC", "value": "1.28 fold enrichment (6-mer frequency, TF over GST control)"}, {"measurement": "binding signal", "setting": "ELF4", "value": "1.38 fold enrichment (6-mer frequency, TF over GST control)"}, {"measurement": "binding signal", "setting": "ELK4", "value": "1.53 fold enrichment (6-mer frequency, TF over GST control)"}, {"measurement": "binding signal", "setting": "ETV2", "value": "1.49 fold enrichment (6-mer frequency, TF over GST control)"}, {"measurement": "binding signal", "setting": "ELF3", "value": "1.42 fold enrichment (6-mer frequency, TF over GST control)"}, {"measurement": "binding signal", "setting": "CRX", "value": "1.87 fold enrichment (6-mer frequency, TF over GST control)"}, {"measurement": "binding signal", "setting": "ETV1", "value": "1.49 fold enrichment (6-mer frequency, TF over GST control)"}]}
